Data from the supplement of paper PMC7411640.
Where a name gives a salt, the structure may show the parent alone.

Tested on: MDA-MB-468
Assay: phospho-S6 immunofluorescence (DAPI-normalised), per-plate z-score; higher = higher phospho-S6 signal (less pathway suppression)
Details: 24 h
Experimental: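 GPCR-targeted compound library (MedChemExpress HY-L006) tested on MDA-MB-468 PTEN-null TNBC cells in 384-well plates at 0.1, 1 or 10 uM, combined with vehicle, GDC0941 450 nM or lapatinib 1 uM, for 24 h. Phospho-S6 (S240/244) immunofluorescence normalised to DAPI and expressed as a per-plate z-score; values are the mean of biological triplicates.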

SMILES | phospho-S6 immunofluorescence (z-score) (co-treatment: GDC0941 450 nM) | phospho-S6 immunofluorescence (z-score) (co-treatment: lapatinib 1 uM) | phospho-S6 immunofluorescence (z-score) (co-treatment: vehicle)
Cc1ccc(S(=O)(=O)N2CCCC2c2ccc(F)cc2)cc1 (configuration not stated) (compound 10 µM) | -2.47 | 0.46 | -1.81
CN(C)CC[C@@H](c1ccc(Cl)cc1)c1ccccn1 [Dexchlorpheniramine (maleate)] (compound 10 µM) | 0.61 | -0.08 | -0.33
Clc1cccc(COc2cncc(N3CCNCC3)n2)c1 (compound 10 µM) | -1.03 | -4.09 | 0.21
O=C(CCCN1CC=C(n2c(=O)[nH]c3ccccc32)CC1)c1ccc(F)cc1 [Droperidol] (compound 10 µM) | -0.18 | 0.16 | 0.18
NC(N)=Nc1nc(CSCCN/C=N/S(=O)(=O)c2ccc(Br)cc2)cs1 [Ebrotidine] (compound 10 µM) | -4.2 | -3.36 | -1.7
CN(C)[C@@H]1CCc2[nH]c3ccc(NC(=O)c4ccc(F)cc4)cc3c2C1 (compound 10 µM) | 0.67 | -1.38 | -0.54
OC[C@H]1O[C@@H](n2cnc3c(N[C@H]4CCC[C@@H]4O)ncnc32)[C@H](O)[C@@H]1O (compound 10 µM) | 0.54 | 0.82 | 0.2
C[C@H]1C[C@H]2[C@@H]3CCC4=CC(=O)C=C[C@]4(C)[C@@]3(F)[C@@H](O)C[C@]2(C)[C@@]1(O)C(=O)CO [Betamethasone] (compound 10 µM) | -1.59 | 1.5 | -0.96
CC(C)C[C@H](NC(=O)[C@@H](COC(C)(C)C)NC(=O)[C@H](Cc1ccc(O)cc1)NC(=O)[C@H](CO)NC(=O)[C@H](Cc1c[nH]c2ccccc12)NC(=O)[C@H](Cc1cnc[nH]1)NC(=O)[C@@H]1CCC(=O)N1)C(=O)N[C@@H](CCCNC(=N)N)C(=O)N1CCC[C@H]1C(=O)NNC(N)=O [Goserelin (acetate)] (compound 10 µM) | -1.26 | 0.37 | 0.21
c1ccc(NCc2ccc(CNc3ccccn3)cc2)nc1 (compound 10 µM) | 0.88 | -0.48 | 0.72
CC(CCc1ccccc1)NCC(O)c1ccc(O)c(C(N)=O)c1 (configuration not stated) [Labetalol (hydrochloride)] (compound 10 µM) | 0.84 | -0.16 | 0.83
CN(C)CCCN1c2ccccc2Sc2ccc(Cl)cc21 [Chlorpromazine (hydrochloride)] (compound 10 µM) | 0.58 | -1.09 | 3.4
Cc1ccc(Sc2ccccc2N2CCNCC2)c(C)c1 [Vortioxetine] (compound 10 µM) | -5.05 | -7.7 | -6.93
c1ccc(CN(CC2=NCCN2)c2ccccc2)cc1 [Antazoline (hydrochloride)] (compound 10 µM) | 0.27 | 0.23 | 1.23
